Experimental findings from paper PMC7819943, “Rice protein-binding microarrays: a tool to detect cis-acting elements near promoter regions in rice” are described below.

The full ranking holds about 68,000 sequences; the median of “fluorescence intensity (a.u.)” is about 9,100, and the highest 2% start at about 16,000. The sample holds the highest values, similar sequences and a random draw of the others, so the mix is not that of the screen.

OsWRKY34, sequence (Q0JBA9 entry or part of it): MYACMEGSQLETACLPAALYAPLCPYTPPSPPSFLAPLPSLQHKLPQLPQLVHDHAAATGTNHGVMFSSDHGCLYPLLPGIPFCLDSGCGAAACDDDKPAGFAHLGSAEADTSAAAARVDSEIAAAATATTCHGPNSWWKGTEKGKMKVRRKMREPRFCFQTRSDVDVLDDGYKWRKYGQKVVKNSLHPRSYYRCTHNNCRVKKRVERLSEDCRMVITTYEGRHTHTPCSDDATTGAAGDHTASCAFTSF

This assay concerns the target OsWRKY34 (Oryza sativa, UniProt Q0JBA9 1-250). The assay can be described thus: protein-binding microarray (RPBM); PBS, 2% BSA, 51.3 ng/ul salmon testes DNA, 50 uM zinc acetate, 200 nM TF, 25 C, 1 h; high values mean tight binding. The note with it: protein: recombinant; tags: N-terminal polyhistidine and DsRed monomer fusion (pET32a); label: CyDye5-dUTP incorporated in the synthesized complementary strand; 3' TTTTT single-stranded linker to array surface; dsDNA, one strand shown. The procedure, abridged:
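Transcription factors were made in E. coli BL21-CodonPlus as N-terminal fusions to a polyhistidine tag and DsRed, then purified on Ni–NTA. After primer extension with Cy5-dUTP and blocking with 2% BSA, a custom Agilent array was exposed for 1 h at 25 °C to 200 nM protein in PBS, 2% BSA, salmon testes DNA and 50 µM zinc acetate. Washed arrays were scanned on an Axon 4000B, and the binding signal is per-feature fluorescence intensity in arbitrary units.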
For “TAACCAGAGTAAATTTTTGGCCAACTTAAGTGCTTTCATACGGAGTCACCTAGTGCAG”, the binding signal was 9070 fluorescence intensity (a.u.).
Regarding “GCTAGACACAGGCAACCAAACACACCCTAACACTCACTGTCGGAGTCACCTAGTGCAG”, the binding signal is 9290 fluorescence intensity (a.u.).
For “GGGTGGAGCTGAACTGATGGGCCGAACTATGTATGGTTGGCGGAGTCACCTAGTGCAG” the value was 9030 fluorescence intensity (a.u.); for “GCGAGTGAGGAGGGGCGGCGCGCGGTGGCCGGCGGGTGAGCGGAGTCACCTAGTGCAG”, 8070 fluorescence intensity (a.u.); for “GAAGTGATGAATATATTAAACTGGTTTGGCTATTATTTCCCGGAGTCACCTAGTGCAG”, 8360 fluorescence intensity (a.u.).
For “CCCGACCAAACACTACGAACTCTTCTACCTTCTTTGTTTCCGGAGTCACCTAGTGCAG” the value was 12600 fluorescence intensity (a.u.).
For “GGCCACGCCCGCCTCCGCGATCGTCCTCGCCGGCGACTGCCGGAGTCACCTAGTGCAG” the value was 8410 fluorescence intensity (a.u.); for “CGGTGGTGGTGGATGCTGGCGCTGGCGGTGGGCGCGAGCTCGGAGTCACCTAGTGCAG”, 10100 fluorescence intensity (a.u.).
As to “TTTTGCTTATCATATCATATATTTTCTAAGCTTGATTTTTCGGAGTCACCTAGTGCAG”, the binding signal was 8050 fluorescence intensity (a.u.).
To “CGGTGTCGGATTTTTGGTTGGTTGACGGGGTTTGTGAGGTCGGAGTCACCTAGTGCAG” belongs 17500 fluorescence intensity (a.u.).
To “GTGGTGGTGGTGGTGGTGGTGGCGGCGGCGGCCGGCCATGCGGAGTCACCTAGTGCAG” belongs 20000 fluorescence intensity (a.u.).
Take “GCGGGGTTGGAGGAGGAGGAGGTGGTGGTGGTGGTGGTGGCGGAGTCACCTAGTGCAG”: the binding signal is 15300 fluorescence intensity (a.u.).
Turning to “GGTTAGGTTTTTTTATAGAGGGAGTAGTATGCAATTATTTCGGAGTCACCTAGTGCAG”, the binding signal is 9450 fluorescence intensity (a.u.).
To “GGTTTCGGTTAACTTTTGTGCACACTCGCCAGTGAGAGTTCGGAGTCACCTAGTGCAG” belongs 12300 fluorescence intensity (a.u.).
To “CCTTGGGCTGTTTTACCATGGTTTTTGCACACGTGGATGACGGAGTCACCTAGTGCAG” belongs 10100 fluorescence intensity (a.u.).
Regarding “AGACCGTTGACTTGACTAGTCCACTCCTCTTTCACACGTACGGAGTCACCTAGTGCAG”, the binding signal is 12100 fluorescence intensity (a.u.).
For “TTGACTTTTTATTAACGTTTGACCATTTGTTTTATTTAAACGGAGTCACCTAGTGCAG” the value was 12000 fluorescence intensity (a.u.); for “TTGCTCTTGTTAATGTTTGGCTTTCTTCTTCTTCTGCTGCCGGAGTCACCTAGTGCAG”, 8600 fluorescence intensity (a.u.); for “CCTTTCACCCGCCCAAACTCATCCATCCATCGATCGCCCTCGGAGTCACCTAGTGCAG”, 8560 fluorescence intensity (a.u.).
For “ACCTGACGGCCCAACCAGGCGACCGCTCTCTCCGTTTTCCCGGAGTCACCTAGTGCAG” the value was 8070 fluorescence intensity (a.u.).
With “ACTCTTGGTATGTTCTGCTTAGATACACTGTGTTGCTTGCCGGAGTCACCTAGTGCAG”, the binding signal is 9380 fluorescence intensity (a.u.).
For “AATTGACTTTTTTATGCTAATTTTCCCTCTAATTACTTGTCGGAGTCACCTAGTGCAG” the value was 18400 fluorescence intensity (a.u.); for “GACTGAGCTTTGTGGGTGGGTTGGTTGGTTGGTTATACAACGGAGTCACCTAGTGCAG”, 30500 fluorescence intensity (a.u.).
To “TTGACATAAATTTTCAACCAACCCGTTGTTTTTGTTTTACCGGAGTCACCTAGTGCAG” belongs 9250 fluorescence intensity (a.u.); to “AGCGGTTTCTTGGTTGGGGTTTAGTGTCTGCATTGGATATCGGAGTCACCTAGTGCAG”, 18200 fluorescence intensity (a.u.).
For “AGAGGGGAGGGAGGAGGATTATGGTTTTTTTTCTCTAAAACGGAGTCACCTAGTGCAG” the value was 16700 fluorescence intensity (a.u.).
Regarding “ACCCTAGCCACCCCGCGTCGCCCGCCTCGGCGCGCCCAAACGGAGTCACCTAGTGCAG”, the binding signal is 9260 fluorescence intensity (a.u.).
For the sequence “TCATTGCTCTCTGTGTTTCTCCGCTATGCCGCCACGTCTTCGGAGTCACCTAGTGCAG”, the binding signal is 16700 fluorescence intensity (a.u.).
For “GCCGGCGCCGGTGGCGTGCGGTCGTGGGCGGGAGGTGGTGCGGAGTCACCTAGTGCAG” the value was 12300 fluorescence intensity (a.u.).
For “AGAGGGGACTGGGGAGGGGAGGGGCGGCGCTCGCTGGCTTCGGAGTCACCTAGTGCAG” the value was 17500 fluorescence intensity (a.u.); for “CTTTTTAGCATATGTTTGACCGTTTGTCTTATTTAAAATACGGAGTCACCTAGTGCAG”, 9700 fluorescence intensity (a.u.); for “GCCGCTTGCCCTCGCAGCCGCTCCGCCTGCCTCCGCCCACCGGAGTCACCTAGTGCAG”, 10000 fluorescence intensity (a.u.).
To “GGATGCTCTTGTGTTCTTGTTGTTGATTTGTATTGTGGATCGGAGTCACCTAGTGCAG” belongs 8240 fluorescence intensity (a.u.); to “TGGTTCTTTGATCTTTTAATTTTGTTTGTTTGTTTGTTTTCGGAGTCACCTAGTGCAG”, 12800 fluorescence intensity (a.u.).
Consider “TTTATGTAATGCCTTAAGATCACACATTGACTTATTTTTGCGGAGTCACCTAGTGCAG”, for which the binding signal was 8050 fluorescence intensity (a.u.).
For “CACTAAGTCCGTTCCCATGCCCATTTCTCCCTGCATATTACGGAGTCACCTAGTGCAG” the value was 9680 fluorescence intensity (a.u.); for “CCATCGCCATTGACACGGACACCTTACCTGTCACAAAGAACGGAGTCACCTAGTGCAG”, 8160 fluorescence intensity (a.u.).
To “AATTTTTTTTCAGCTGATCGCCACTTTATTCTTTTCATACCGGAGTCACCTAGTGCAG” belongs 10200 fluorescence intensity (a.u.); to “CTCTCTCATCTGATTCTTGCGTTTTTCCTGTGGTCCAATCCGGAGTCACCTAGTGCAG”, 12000 fluorescence intensity (a.u.).
To “CCCTTGGGTTGGGTTGTGTTGCTCCCTCTGCTGCATTAATCGGAGTCACCTAGTGCAG” belongs 18100 fluorescence intensity (a.u.); to “CAGGCATGTCCAGTATAGGTGTTATTATATTTTATTATTACGGAGTCACCTAGTGCAG”, 8910 fluorescence intensity (a.u.).
As to “GGCTTTTTTGTTGGGCTTCTTTTGATCAAAAACGTTGTTTCGGAGTCACCTAGTGCAG”, the binding signal is 12000 fluorescence intensity (a.u.).
For “GCTAATAAGTGCTTACATTGTTTTGGATGATCACCAGCAACGGAGTCACCTAGTGCAG” the value was 8080 fluorescence intensity (a.u.).
For “CCTCTAAATTTTAAGATTTTTTTAATCATTTTACCATTTTCGGAGTCACCTAGTGCAG” the value was 65200 fluorescence intensity (a.u.); for “GTTATAGCGCATCTATCAATCGTACTAAATTTCATTGTCCCGGAGTCACCTAGTGCAG”, 8450 fluorescence intensity (a.u.); for “CCTCTACGCGCGGCCAACGCCGCCGCCGCCGCCGCCGCTCCGGAGTCACCTAGTGCAG”, 8370 fluorescence intensity (a.u.).
For “GTTGGGGTTCGTCGTCTTGGTCTTGGGTCTTCTTCGTCCCCGGAGTCACCTAGTGCAG” the value was 11600 fluorescence intensity (a.u.); for “CTCGTACTAGGGTGTCATGCTGTTGGTTCCGGTGAATCTTCGGAGTCACCTAGTGCAG”, 8270 fluorescence intensity (a.u.).
For “CGCAACCCCAAGCACTGGTGTTCTACATTCAATCAATCATCGGAGTCACCTAGTGCAG”, the binding signal was 38500 fluorescence intensity (a.u.).
Take “GTGCTAAAAAGTCAACGGTGTCAAATATTTAGAAATGAAGCGGAGTCACCTAGTGCAG”: the binding signal was 21200 fluorescence intensity (a.u.).
To “GCACCAAGGCCAATACTTGTCCGGATCACCAAGGACACCTCGGAGTCACCTAGTGCAG” belongs 8020 fluorescence intensity (a.u.); to “AGTTGAGGGATCCGTTGTATCTGGTTTTGCGGTTGAAGGACGGAGTCACCTAGTGCAG”, 8570 fluorescence intensity (a.u.); to “CTTATCTCTCTCGTTTTCCACGCACACGTTTTTCAAACCGCGGAGTCACCTAGTGCAG”, 8940 fluorescence intensity (a.u.).
For “AGGGTTGTGATTGGTTGGGAAGAGAATGTTGGTAGATAAGCGGAGTCACCTAGTGCAG” the value was 9400 fluorescence intensity (a.u.); for “TTAAATATTTGAGGGGTCGATATTTCTGGTATTGGTATTACGGAGTCACCTAGTGCAG”, 10500 fluorescence intensity (a.u.).
